# Assay results as given in PubChem BioAssay (NCI).
# This is part of a sample that, as a whole, favours compounds with a hit. Of some 79,000 tested, about 15% had one in any assay. Values without a mark were called inactive. Cut-off read from the data, not from the text of the source: active = growth inhibition above about 70%; inactive = the rest.
# Test: NCI Yeast Anticancer Drug Screen. Data for the mec2-1 strain (AID 157)
# Settings: S. cerevisiae mec2-1 strain, at 5.0 µM (retest, dose inferred, filed as 0.5), hits give high values
# Summary of the method: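 Mutant yeast (mec2-1) grown with compound; growth inhibition relative to vehicle control reported.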
row,Structure (SMILES),growth inhibition [%]
1,CCN(CC)CC[n+]1ccc2c(C)c3[nH]c4ccc(O)cc4c3c(C)c2c1,9
2,O=[n+]1c2ccc(Cl)cc2n([O-])c2ccc(Cl)cc21,1
3,CCOP(=O)(OCC)C(Cc1ccccc1)N=C(c1ccccc1)c1ccccc1 (centres undefined),-3
4,CC[C@@]1(O)C(=O)OCc2c1cc1n(c2=O)Cc2cc3c(N)cccc3nc2-1,2
5,COC1C=COC2(C)Oc3c(C)c(O)c4c(c3C2=O)/C(=N/C2CCC(O)OC2C)C=C(NC(=O)/C(C)=C\C(=O)C2CC2C(O)C(C)C(O)C(C)C(OC(C)=O)C1C)C4=O (centres undefined),2
6,COc1cc2c(c(OC)c1OC)-c1c(cc3c(c1OC)OCO3)CC(C)C(C)(O)C2OC(=O)c1ccccc1 (centres undefined),-8
7,O=c1ssc2ncccc12,14
8,O=C1C2C(C(=O)N1c1ccc(OCc3ccccc3)cc1)C1c3ccccc3C2C2CCCCN21 (centres undefined),-5
9,COc1ccc(-c2cn(-c3ccc(I)cc3)c3ncnc(N)c23)cc1,-6
10,CCOC(=O)C(NC(=O)c1ccccc1)(N1CCN(c2cc3c(cc2F)c(=O)c(C(=O)O)cn3C2CC2)CC1)C(F)(F)F (centres undefined),-6
11,C/C(=N\O)C1CC2C=C(C#N)C1N(Cc1ccccc1)C2 (centres undefined),-16
12,CC/C(=C(\c1ccccc1)c1ccc(OCCN(C)C)cc1)c1ccccc1,46
13,COc1ccccc1N=NC(C(=O)c1ccccc1)C(=O)c1ccccc1,-3
14,CC(O)C(O)C(O)C(/C=N\Nc1ccccc1)=N/Nc1ccccc1 (centres undefined),-5
